In PubChem BioAssay AID1920062 (Sanford-Burnham Center for Chemical Genomics, 2024):
The whole screen tested about 370,000 compounds, of which about 400 (0.11%) were called active.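 The calls were made as follows: active = activation at 10 µM reaching about 35% in either raw or pattern-adjusted values (limit read from the data); inactive = the rest.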 The sample as a whole holds a higher share of actives than the screen did.

The compounds below were run against Atrial natriuretic peptide receptor 2 (Homo sapiens) (UniProt P20594) (assay: human GC-B receptor activators, primary screen, HEK293 GC-B cells, cGMP TR-FRET, EC30 CNP (AID 1920062)). Details: at 10 µM, stronger effect = higher value, 0% at EC30 CNP, 100% saturating CNP.
Sequence of Atrial natriuretic peptide receptor 2 (Homo sapiens) (P20594 whole entry, looked up): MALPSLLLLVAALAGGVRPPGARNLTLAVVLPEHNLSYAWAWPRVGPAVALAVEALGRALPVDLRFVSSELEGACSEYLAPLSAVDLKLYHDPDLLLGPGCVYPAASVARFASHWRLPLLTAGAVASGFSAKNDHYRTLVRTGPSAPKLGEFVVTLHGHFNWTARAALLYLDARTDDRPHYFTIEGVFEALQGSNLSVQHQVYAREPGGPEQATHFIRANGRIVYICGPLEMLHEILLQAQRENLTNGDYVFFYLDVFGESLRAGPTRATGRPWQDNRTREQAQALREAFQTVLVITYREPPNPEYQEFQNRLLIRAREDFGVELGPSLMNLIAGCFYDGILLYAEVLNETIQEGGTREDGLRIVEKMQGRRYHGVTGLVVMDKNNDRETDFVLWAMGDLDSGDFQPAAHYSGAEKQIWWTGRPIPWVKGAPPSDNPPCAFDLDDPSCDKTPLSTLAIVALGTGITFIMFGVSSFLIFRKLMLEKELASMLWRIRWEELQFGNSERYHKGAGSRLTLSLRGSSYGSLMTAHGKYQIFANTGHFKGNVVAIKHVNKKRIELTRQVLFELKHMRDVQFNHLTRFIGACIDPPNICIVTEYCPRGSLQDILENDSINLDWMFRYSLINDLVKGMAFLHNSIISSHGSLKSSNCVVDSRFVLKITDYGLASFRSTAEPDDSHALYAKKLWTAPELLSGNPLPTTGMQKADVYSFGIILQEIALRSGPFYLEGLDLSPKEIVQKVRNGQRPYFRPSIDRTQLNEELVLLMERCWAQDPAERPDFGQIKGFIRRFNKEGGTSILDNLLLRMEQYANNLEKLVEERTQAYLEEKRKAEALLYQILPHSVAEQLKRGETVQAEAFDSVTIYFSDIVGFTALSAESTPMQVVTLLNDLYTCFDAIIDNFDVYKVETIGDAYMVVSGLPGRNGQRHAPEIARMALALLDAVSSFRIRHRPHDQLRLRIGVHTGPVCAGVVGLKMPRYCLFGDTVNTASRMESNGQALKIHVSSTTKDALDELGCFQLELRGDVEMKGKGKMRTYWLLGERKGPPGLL

SMILES	activation
c1ccc(CSc2ncnc3c2sc2nc(N4CCOCC4)c4c(c23)CCCC4)cc1	-0.49% (inactive)
COc1ccc(CSc2nc(N3CCOCC3)c3c(c2C#N)CC(C)(C)OC3)cc1	48.4% (active)
CCOC(=O)Cc1c(C)nc2c(C#N)c(C)nn2c1C	6.49% (inactive)
CCCc1nc2ccccc2c(C(=O)OCc2nnc(-c3cc(OC)c(OC)c(OC)c3)o2)c1CC	27.3% (inactive)
COC(=O)Cc1c(-c2[nH]c3ccccc3c2CC(=O)OC)[nH]c2ccccc12	36.5% (active)
O=C(NCc1ccc2c(c1)OCO2)c1sccc1Br	8.92% (inactive)
CCCc1c(C)nc2scc(-c3ccc(Cl)cc3)n2c1=O	3.02% (inactive)
COC(=O)[C@]1(Cc2ccccc2)N[C@H](CN(C)S(=O)(=O)c2ccc(F)cc2)[C@@H]2C(=O)N(Cc3ccccc3)C(=O)[C@@H]21	-3.49% (inactive)
N#Cc1ccc(OCCN2C(=O)NC3(CCSC3)C2=O)cc1 (stereo not drawn)	1.75% (inactive)
CCc1ccccc1S(=O)(=O)Cc1ccc(C(=O)NCCc2ccccc2)o1	2.27% (inactive)
CCn1c(/C=C/Nc2ccccc2)[n+](CC)c2ccc(C(=O)OCC(F)(F)F)cc21	-2.59% (inactive)
CN(C(=O)CC(NC(=O)c1ccccc1)(c1ccccc1)c1ccccc1)c1ccccc1	-19.3% (inactive)
CCCN=C1NC(=O)C(CC(=O)NCCc2ccc(OC)c(OC)c2)S1 (stereo not drawn)	-2.43% (inactive)
CN(C)c1nc2n(c(=O)n1)CCO2	4.05% (inactive)
CC1(C)OC(=O)C2=C(C[C@@H](C3CC3)O[C@H]2CCc2cccc(Cl)c2)O1	3.35% (inactive)
O=C(CCCCCN1C(=O)C2C3C=CC(C3)C2C1=O)Nc1ccccn1 (stereo not drawn)	9.16% (inactive)
CC(=O)Nc1cccc(-c2cc(NC(C)=O)c3ncc(-c4ccccc4)n3c2)c1	5.87% (inactive)
CCn1c(=O)c([N+](=O)[O-])c(NCc2ccc3c(c2)OCO3)c2ccccc21	38.9% (active)
Cn1c(=O)c2c(SCC(=O)NCC3CCCO3)nc(CC(C)(C)C)nc2n(C)c1=O (stereo not drawn)	4.44% (inactive)
COC(=O)CN(c1cccc(C(C)=O)c1)S(C)(=O)=O	-0.3% (inactive)

SMILES	activation
CCOC(=O)c1ccccc1NC(=O)COC(=O)C(Cc1c[nH]c2ccccc12)NC(C)=O (stereo not drawn)	-17.1% (inactive)
CC1(C)O[C@@H]2[C@H](O1)[C@@H](COS(=O)(=O)O)O[C@H]2n1cnc2c(=O)[nH]cnc21	9.84% (inactive)
N#CC1(NC(=O)COc2ccc3oc4ccccc4c3c2)CCCCC1	-3.84% (inactive)
O=C(Cn1nnc(-c2ccc3c(c2)OCO3)n1)NCc1ccco1	-0.02% (inactive)
COc1cccc(COC(=O)C2CCN(S(=O)(=O)c3cccs3)CC2)c1OC	1.88% (inactive)
CCNC(=O)C1(C)CCN(C(=O)c2ccccc2)C1 (stereo not drawn)	1.62% (inactive)
CCn1c(SCC(=O)NNC(=O)c2ccc(OC)cc2)nnc1C(C)C	1.41% (inactive)
COc1ccc(C2c3ccc(O)cc3Oc3ncn(CCCO)c(=N)c32)cc1OC (stereo not drawn)	2.6% (inactive)
CC(=O)N1C(C)c2ccccc2C(C)(C)CC12CCCCC2 (stereo not drawn)	1.32% (inactive)
CC(C)(C)c1ccc(C(=O)NCC(=O)OCN2C(=O)c3ccccc3C2=O)cc1	-3.65% (inactive)
CC[C@]1(C(=O)OC)[C@H]2C(=O)N(C)C(=O)[C@H]2[C@H]2CN(C)C(=NCc3ccccc3)N21	-1.82% (inactive)
CC(=O)Nc1ccc(Nc2ncnc3c2nnn3Cc2ccccc2Cl)cc1	-5.33% (inactive)
COc1ccc(S(=O)(=O)N2CCOCC2)cc1NC(=O)CSc1cc(C)ccc1C	-3.41% (inactive)
CC(C)C(NC(=O)c1c(F)cccc1F)C(=O)NNC(=O)c1ccccc1 (stereo not drawn)	3.58% (inactive)
CCCOc1ccc(CN(CCO)CCO)cc1C(=O)OC	3.92% (inactive)
O=C(Nc1ccccc1Cl)NC1(C(=O)N2CCOCC2)CCCCC1	0.64% (inactive)
CCC(C)(C)NC(=O)C(c1cccc(OC)c1OC)N(CC(C)C)C(=O)CCC(=O)Nc1cc(C)on1 (stereo not drawn)	-7.74% (inactive)
CN(CC(=O)Nc1ccccc1Cl)C(=O)COc1cccc2c1OC(C)(C)C2	-1.31% (inactive)
C[C@@H]1COc2cccc(N3CCCC3)c2S(=O)(=O)N1C	0.41% (inactive)
O=C1CCC(=O)N(c2ccccc2)N1	0.63% (inactive)

SMILES	activation
COC(=O)c1ccc2nc(-c3ccc(OC)c(OC)c3)c(Cc3ccccc3)n2c1	20.9% (inactive)
CCCCn1c(N)c(N(CC(C)C)C(=O)c2cccc(S(=O)(=O)N3CCN(C(C)=O)CC3)c2)c(=O)[nH]c1=O	4.82% (inactive)
c1coc(CCNc2ncnc3ccc(-c4ccc5c(c4)OCO5)cc23)c1	50.1% (active)
CC(=O)Nc1cc(-c2ccccc2F)cn2c(-c3cccc(C(F)(F)F)c3)cnc12	3.33% (inactive)
CC(=O)C1(C(=O)Nc2nccs2)CC(c2ccccc2C(F)(F)F)=NO1 (stereo not drawn)	1.69% (inactive)
Cn1c(CC2Sc3ccccc3NC2=O)nnc1SCC(=O)c1ccc(Cl)cc1 (stereo not drawn)	-0.22% (inactive)
CCCc1nn(C)c2c(=O)[nH]c(-c3cc(S(N)(=O)=O)ccc3OCC)nc12	55% (active)
CCOc1ccccc1N1CCN(C(=S)Nc2ccc(S(N)(=O)=O)cc2)CC1	0.9% (inactive)
Cc1ccc(C(=O)N2CCCC2)c(F)c1F	0.58% (inactive)
CC1=NN(C(=O)Cc2ccc(C)cc2)C(O)(c2cccnc2)C1 (stereo not drawn)	-0.71% (inactive)
Cc1ccc(CSc2ccc(S(=O)(=O)N3CCCCC3)cn2)cc1	-1.29% (inactive)
COC(=O)c1ccc([C@@H](O)[C@H](C)C(=O)CC(=O)OC(C)(C)C)cc1	5.42% (inactive)
CC(=O)Nc1cc(-c2cccc(CO)c2)cn2c(-c3cccc(C(F)(F)F)c3)cnc12	36.8% (active)
CC(C)COC(=O)c1ccc(NC(=O)C2C3C=CC(C3)C2C(=O)O)cc1 (stereo not drawn)	6.16% (inactive)
Cc1cnc(C)c(N2CCN(C(=O)C3CCC(=O)N(CCc4cccc(F)c4)C3)CC2)n1 (stereo not drawn)	1.57% (inactive)
NC(=O)C[n+]1cccc(C(N)=O)c1	-0.67% (inactive)
NC(=O)NC(=O)C(OC(=O)CCNS(=O)(=O)c1ccccc1)c1ccccc1 (stereo not drawn)	0.79% (inactive)
O=C(NCc1cc(C(F)(F)F)cc(C(F)(F)F)c1)C1CC(c2cccc(F)c2)=NO1 (stereo not drawn)	4.68% (inactive)
